Assay results: PubChem BioAssay (NCATS)
Where “and” joins values, the source holds several entries; their conditions need not be identical. Identical values can stand only once. Records with an inconclusive call do not appear. Calls of active or inactive are those of the source. Unless noted, the call rests on the fitted dose curve; in most records, active means well fitted curve in the direction sought with a large enough effect; inconclusive means small, poorly fitted or top-dose-only effect, or another doubt; inactive means no such curve, though single readings can be large; an effect the other way counts as inactive or inconclusive.

Legend:
[1] = target: Glucocorticoid receptor (Homo sapiens) (UniProt P04150); test: GR-GFP Redistribution (AID 450;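 active means compounds whose dose series gives a full or clear partial fitted curve of increased nuclear translocation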; further: potency means the concentration at half of the fitted maximal effect); settings: U2OS GR-GFP nuclear translocation, laser cytometry, 2 h
[2] = target: Glucocorticoid receptor (Homo sapiens) (UniProt P04150); test: GR-EFC Redistribution (AID 451; calls by dose curve; further: potency means the concentration at half of the fitted maximal effect); settings: CHO-K1 GR-EFC translocation, beta-gal luminescence, 2 h
Procedure, shortened: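 CHO-K1 cells stably expressing nuclear-localized β-gal enzyme acceptor and GR fused C-terminally to the enzyme donor fragment; ligand-driven nuclear translocation restores β-gal by complementation. Compounds titrated up to 46 uM final, 2 h at 37 °C; luminescence read.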

[3] = target: Mitogen-activated protein kinase 10 (Mus musculus) (UniProt Q61831); test: JNK3 AlphaScreen Assay (AID 530; active means well fitted curve in either direction with a large enough effect, not every such curve was filed as active;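 further: kinase came from lysate of stimulated human HepG2 cells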; further: potency means the concentration at half of the fitted maximal effect); settings: JNK3 lysate, c-Jun phosphorylation; series mostly up to 57.1 µM
Procedure, shortened: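 JNK3 came from HepG2 lysates pre-activated with IL-1beta and TNF-alpha and phosphorylated biotinylated GST-cJun (1-79) at 10 uM ATP, pH 7.6, room temperature. Compounds were titrated. AlphaScreen signal used anti-phospho-cJun (Ser73) antibody.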

[4] = target: 3',5'-cyclic-AMP phosphodiesterase 4B (Homo sapiens) (UniProt Q07343); test: qHTS Assay for Inhibitors of PDE-IV (AID 607; active means well fitted activation curve with a large enough effect in the main read-out, with a control signal flat, not every such curve was filed as active; further: % of control where 0% means no effect); settings: HEK293 ACTOne CNG channel cells, membrane potential fluorescence; series mostly up to 22.9 µM
Procedure, shortened: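 Live HEK293 cells with a modified cyclic nucleotide-gated (CNG) channel report intracellular cAMP via membrane-potential dye fluorescence (ex 535/em 590 nm). Endogenous PDE-IV was targeted. Compounds were tested at up to 22.9 uM final; RO 20-1724 100 uM served as control.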

[5] = target: Guanine nucleotide-binding protein G(i) subunit alpha-1 (Homo sapiens) (UniProt P63096); test: qHTS Assay for Inhibitors of RGS12 GoLoco Motif Activity (Green Fluorophore) (AID 879); settings: Galphai1/FITC-RGS12 GoLoco peptide, fluorescence polarization; series mostly up to 57.1 µM;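 further: 0% = labeled peptide with Gαi1 and full inhibition = labeled peptide alone without protein; negative values mean loss of peptide binding seen as reduced polarization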
Procedure, shortened: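 Fluorescence polarization assay: 50 nM Gαi1 with 10 nM FITC-labeled RGS12 GoLoco peptide in 10 mM Tris pH 7.5, 150 mM NaCl, 0.1 mM GDP, 0.05% NP40, 10 min at room temperature with compound.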

[6] = Cell Viability - N2a (AID 540); settings: N2a mouse neuroblastoma cell viability; activity change, negative = cytotoxicity: at 92.2 µM (top of the series);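 further: plate controls were DMSO alone for no effect and tamoxifen control for full effect; nearly all actives have a fitted effect of over 45% in size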
Procedure, shortened: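 Mouse neuroblastoma N2a cells (1500/well) were preincubated 5 hr at 37 °C, then exposed to compounds for 40 hr at 37 °C in complete medium. Viability was read as intracellular ATP by CellTiter-Glo luminescence; AC50 from Hill fits.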

[7] = Cell Viability - HUV-EC-C (AID 542); settings: HUV-EC-C endothelial cell viability, qHTS; series mostly up to 92.2 µM; further: nearly all actives have a fitted effect of over 35% in size; further: potency means the concentration at half of the fitted maximal effect; on activity change, negative = cytotoxicity: on the % scale 0 is the no-effect control and ±100 the full control effect
Procedure, shortened: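 HUV-EC-C normal human vascular endothelial cells, 1000 cells/well, pre-incubated 5 hr at 37 °C, then exposed to compounds for 40 hr at 37 °C in complete medium. Viability measured as intracellular ATP by CellTiter-Glo luminescence; AC50 from Hill fits.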

[8] = Cell Viability - H-4-II-E (AID 543); settings: H-4-II-E rat hepatoma viability; series mostly up to 92.2 µM; further: nearly all actives have a fitted effect of over 35% in size; further: potency means the concentration at half of the fitted maximal effect
Procedure, shortened: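 Rat hepatoma H-4-II-E cells (1500/well) were plated, incubated 5 hr at 37 °C, then exposed to compounds for 40 hr at 37 °C. Cellular ATP was read by CellTiter-Glo luminescence; AC50 came from Hill-equation fits of concentration-response data.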

[9] = Cell Viability - SH-SY5Y (AID 544); settings: SH-SY5Y neuroblastoma cell viability; series mostly up to 92.2 µM; further: nearly all actives have a fitted effect of over 55% in size; further: potency means the concentration at half of the fitted maximal effect
Procedure, shortened: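 Human neuroblastoma SH-SY5Y cells (1500/well) in complete medium were exposed to compounds for 40 hr at 37 °C; intracellular ATP was then quantified by CellTiter-Glo luminescence after 20 min at room temperature. AC50 came from Hill-equation concentration-response fits.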

[10] = Cell Viability - Renal Proximal Tubule (AID 545); settings: renal proximal tubule cells viability, primary cells of rat origin; series mostly up to 91.7 µM; further: nearly all actives have a fitted effect of over 40% in size; further: potency means the concentration at half of the fitted maximal effect
Procedure, shortened: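 Primary rat renal proximal tubule cells (1000/well) were treated with compounds for 40 hr at 37 °C in complete medium. Intracellular ATP was measured by CellTiter-Glo luminescence, and AC50 values came from Hill-equation fits of concentration-response data.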

[11] = Cell Viability - Mesenchymal (AID 546); settings: mesenchymal cells viability, qHTS; series mostly up to 91.7 µM;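 further: cells exposed to compound for 40 hours before reading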
Procedure, shortened: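 Normal human renal glomerulus-derived kidney mesenchymal cells, 1000 per well in complete medium, were treated with compounds for 40 hr at 37 °C. Viability was read as intracellular ATP by CellTiter-Glo luminescence; AC50 values came from Hill-equation fits of qHTS concentration-response data.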

[12] = Cellular Toxicity (caspase-3) HepG2 (AID 654); settings: HepG2 caspase-3 activation, luminescence; series mostly up to 92.2 µM; further: potency means the concentration at half of the fitted maximal effect;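 on caspase-3 activation: cells exposed to compound for 16 hours before reading; 0% = DMSO alone and 100% = caspase signal from 100 µM tamoxifen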
Procedure, shortened: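 HepG2 cells (1500/well) in complete medium were treated with compounds for 16 hr at 37 °C. Caspase-3/7 activity was then read as luminescence from peptide-aminoluciferin cleavage. AC50 came from Hill fits, normalized to DMSO and 100 uM tamoxifen.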

[13] = Cellular Toxicity (caspase-3) Jurkat (AID 655); settings: Jurkat caspase-3 activation, luminescence; series mostly up to 92.2 µM;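 further: cells exposed to compound for 16 h at 37 °C before reading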; further: potency means the concentration at half of the fitted maximal effect
Procedure, shortened: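 Jurkat cells (5000/well) in complete medium were treated with compounds for 16 hr at 37 °C, then Caspase-Glo 3/7 luminescence was read after 20 min at room temperature. Data normalized to DMSO (basal) and 100 uM tamoxifen (100%); AC50 from Hill fit.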

[14] = Cellular Toxicity (caspase-3) SHSY5Y (AID 657); settings: SH-SY5Y caspase-3 activation, DMSO zero, 10 µM staurosporine = 100%; series mostly up to 91.7 µM
Procedure, shortened: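 SH-SY5Y human neuroblastoma cells (1500/well) were treated with compounds for 16 h at 37 °C, then Caspase-Glo 3/7 luminescence was read after 1 h at room temperature. Data normalized to DMSO and 10 uM staurosporine; AC50 from Hill fits.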

[15] = Cellular Toxicity (caspase-3) BJ (AID 658); settings: BJ fibroblasts, luminescence, normalized: DMSO 0%, staurosporine 100%; series mostly up to 91.7 µM
Procedure, shortened: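 Luminescent aminoluciferin-substrate cleavage reports caspase 3/7 activity in normal human BJ fibroblasts after 16 hr compound exposure at 37 °C. Normalized to DMSO (basal) and 10 uM staurosporine (100%); AC50 from Hill fit of concentration-response.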

[16] = Cellular Toxicity (caspase-3) SK-N-SH (AID 661); settings: SK-N-SH caspase-3 activation, qHTS, DMSO as zero, staurosporine as full; series mostly up to 91.7 µM
Procedure, shortened: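 SK-N-SH human neuroblastoma cells (1500/well) were treated with compounds for 16 hr at 37 °C in complete medium; caspase 3/7 activity was read by Caspase-Glo luminescence. AC50 came from Hill fits of data normalized to DMSO and 10 uM staurosporine.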

[17] = Cellular Toxicity (caspase-3) H-4-II-E (AID 663); settings: H-4-II-E rat hepatoma, scaled: DMSO 0%, 100 µM tamoxifen 100%; series mostly up to 92.2 µM;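 further: cells exposed to compound for 16 hr before readout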
Procedure, shortened: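 Luminescence from caspase-cleaved aminoluciferin substrate, read 20 min after reagent addition, reports caspase 3/7 activation in rat H-4-II-E cells after 16 hr compound exposure. Normalized to DMSO (basal) and 100 uM tamoxifen (100%); AC50 from Hill fits.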

[18] = Cellular Toxicity (caspase-3) Hek293 (AID 664); settings: HEK293 caspase-3 activation, DMSO = 0%, 100 µM tamoxifen = 100%; series mostly up to 92.2 µM;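 further: cells exposed to compound for 16 h at 37 °C before readout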
Procedure, shortened: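 HEK293 cells were exposed to compounds in complete medium for 16 hr at 37 °C, then caspase-3/7 activity was read by Caspase-Glo 3/7 luminescence after 20 min at room temperature. Data normalized to DMSO and 100 uM tamoxifen; AC50 from Hill fits.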

[19] = Cellular Toxicity (caspase-3) N2a (AID 665); settings: N2a cells, luminescence, normalized: DMSO 0%, 10 µM staurosporine 100%; series mostly up to 92.2 µM;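 further: compound exposure lasted 16 h at 37 °C before readout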
Procedure, shortened: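 Mouse N2a neuroblastoma cells (1500/well) were treated with compounds for 16 h at 37 °C, then caspase-3/7 activity was read by Caspase-Glo luminescence after 1 h at room temperature. Data were normalized to DMSO and 10 uM staurosporine; AC50 from Hill fits.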

[20] = Cellular Toxicity (caspase-3) NIH 3T3 (AID 666); settings: NIH 3T3 caspase-3 activation, apoptosis/toxicity, 0% DMSO, 100% is 100 µM tamoxifen; series mostly up to 92.2 µM;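 further: 0% = DMSO basal and 100% = 100 µM tamoxifen stimulation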
Procedure, shortened: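 Mouse NIH 3T3 fibroblasts (1000 cells/well) were treated with compound for 16 hr at 37°C in complete medium; caspase-3/7 activity was read by Caspase-Glo luminescence. Normalized to DMSO and 100 uM tamoxifen; AC50 from Hill fits.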

Sequence of Guanine nucleotide-binding protein G(i) subunit alpha-1 (Homo sapiens) (P63096 whole entry, looked up): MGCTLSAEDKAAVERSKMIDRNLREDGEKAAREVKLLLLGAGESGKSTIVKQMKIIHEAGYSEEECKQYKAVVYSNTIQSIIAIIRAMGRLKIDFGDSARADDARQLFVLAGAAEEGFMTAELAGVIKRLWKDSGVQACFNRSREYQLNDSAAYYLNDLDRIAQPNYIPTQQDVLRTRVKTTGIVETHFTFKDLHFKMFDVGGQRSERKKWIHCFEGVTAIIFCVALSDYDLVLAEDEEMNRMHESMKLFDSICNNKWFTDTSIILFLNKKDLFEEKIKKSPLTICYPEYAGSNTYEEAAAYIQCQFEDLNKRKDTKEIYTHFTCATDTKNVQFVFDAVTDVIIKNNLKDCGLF
Sequence of Glucocorticoid receptor (Homo sapiens) (P04150 whole entry, looked up, the tested form may be a part): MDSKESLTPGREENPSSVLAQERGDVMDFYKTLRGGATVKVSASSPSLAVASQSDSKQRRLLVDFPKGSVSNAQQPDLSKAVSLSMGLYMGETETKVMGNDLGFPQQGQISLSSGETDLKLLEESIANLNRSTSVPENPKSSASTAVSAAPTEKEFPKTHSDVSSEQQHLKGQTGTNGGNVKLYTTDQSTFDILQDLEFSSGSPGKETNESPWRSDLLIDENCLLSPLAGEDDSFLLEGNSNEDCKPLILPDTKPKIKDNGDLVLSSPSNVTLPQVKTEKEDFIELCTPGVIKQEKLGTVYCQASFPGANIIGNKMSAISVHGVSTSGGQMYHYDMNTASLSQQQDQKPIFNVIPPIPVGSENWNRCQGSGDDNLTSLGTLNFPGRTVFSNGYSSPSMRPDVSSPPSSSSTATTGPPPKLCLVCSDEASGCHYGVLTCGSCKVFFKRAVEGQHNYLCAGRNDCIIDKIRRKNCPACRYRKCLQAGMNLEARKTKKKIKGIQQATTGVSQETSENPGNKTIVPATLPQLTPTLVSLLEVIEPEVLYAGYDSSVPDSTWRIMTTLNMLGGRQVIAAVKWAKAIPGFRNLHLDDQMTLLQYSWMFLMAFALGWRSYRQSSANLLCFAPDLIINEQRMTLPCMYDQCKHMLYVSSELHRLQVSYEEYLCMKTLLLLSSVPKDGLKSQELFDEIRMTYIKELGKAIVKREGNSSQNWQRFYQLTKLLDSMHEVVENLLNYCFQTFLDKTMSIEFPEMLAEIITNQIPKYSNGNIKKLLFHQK
Sequence of 3',5'-cyclic-AMP phosphodiesterase 4B (Homo sapiens) (Q07343 whole entry, looked up): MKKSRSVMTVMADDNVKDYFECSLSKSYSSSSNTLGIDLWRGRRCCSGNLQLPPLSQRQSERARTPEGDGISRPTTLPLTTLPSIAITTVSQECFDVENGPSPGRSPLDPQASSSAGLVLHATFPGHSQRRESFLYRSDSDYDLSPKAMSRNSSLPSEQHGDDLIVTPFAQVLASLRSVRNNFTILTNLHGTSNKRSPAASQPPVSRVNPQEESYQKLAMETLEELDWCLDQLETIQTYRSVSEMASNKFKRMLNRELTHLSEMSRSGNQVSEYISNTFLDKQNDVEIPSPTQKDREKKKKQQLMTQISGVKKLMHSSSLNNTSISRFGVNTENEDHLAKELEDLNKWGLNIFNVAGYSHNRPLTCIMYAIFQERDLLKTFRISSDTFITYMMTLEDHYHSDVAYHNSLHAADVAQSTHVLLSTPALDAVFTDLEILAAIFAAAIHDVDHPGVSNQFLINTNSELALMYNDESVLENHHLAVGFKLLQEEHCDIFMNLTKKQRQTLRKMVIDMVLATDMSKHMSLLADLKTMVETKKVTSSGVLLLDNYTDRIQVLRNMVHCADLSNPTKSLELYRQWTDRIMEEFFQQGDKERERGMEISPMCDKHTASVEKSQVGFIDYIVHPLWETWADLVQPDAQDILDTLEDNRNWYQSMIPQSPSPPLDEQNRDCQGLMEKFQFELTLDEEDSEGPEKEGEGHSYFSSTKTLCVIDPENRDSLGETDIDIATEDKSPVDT

OCCN1CCN(CCCN2c3ccccc3Sc3ccc(Cl)cc32)CC1
inactive: Potency [1] > 20.6 µM | Potency [2] > 46 µM and > 20.6 µM | Potency [3] | outcome [4] | outcome [5]

CC1=C(/C=C/C(C)=C/C=C/C(C)=C/C(=O)O)C(C)(C)CCC1
inactive: Potency [1] > 20.6 µM

CCCCOC(=O)c1ccc(O)cc1
inactive: Potency [1] > 20.6 µM | Potency [2] > 20.6 µM | Potency [3] | activity change, negative = cytotoxicity [6] 2.23% | Potency [7] | Potency [8] | Potency [9] | Potency [10] | outcome [11] | outcome [4] | Potency [12] | Potency [13] | outcome [14] | outcome [15] | outcome [16] | outcome [17] | outcome [18] | outcome [19] | outcome [20]

COC(=O)C1=C(C)NC(C)=C(C(=O)OC)C1c1ccccc1[N+](=O)[O-]
inactive: Potency [1] > 46 µM and > 20.6 µM | Potency [2] > 46 µM and > 20.6 µM | Potency [3] | outcome [11] | outcome [4] | Potency [12] | Potency [13] | outcome [15] | outcome [16] | outcome [17] | outcome [18] | outcome [19] | outcome [5]
active: Potency [9] 25.1 µM | Potency [10] 31.6 µM

CCOc1ccc2ccccc2c1C(=O)N[C@@H]1C(=O)N2[C@@H]1SC(C)(C)[C@@H]2C(=O)O
inactive: Potency [1] > 20.6 µM | Potency [2] > 20.6 µM | Potency [3] | outcome [4]

C=Cc1c(C)c2cc3[nH]c(cc4nc(cc5nc(cc1[nH]2)C(C)=C5CCC(=O)O)C(CCC(=O)O)=C4C)c(C)c3C=C
active: Potency [3] 0.398 µM [activator]
inactive: Potency [1] > 46 µM | Potency [2] > 46 µM | outcome [4] | outcome [5]

COc1ccc2c(c1)C(=O)N(CCc1ccc(S(=O)(=O)NC(=O)NC3CCCCC3)cc1)C(=O)C2(C)C
inactive: Potency [1] > 20.6 µM | Potency [2] > 20.6 µM | Potency [3] | outcome [4]

NC(N)=NCCC[C@H](N)C(=O)O
inactive: Potency [1] > 46 µM | Potency [2] > 46 µM | Potency [3] | outcome [4] | outcome [5]

CCCc1c(OCCCCc2nn[nH]n2)ccc(C(C)=O)c1O
inactive: Potency [1] > 20.6 µM

CCCCOc1cc(C(=O)OCCN(CC)CC)ccc1N
inactive: Potency [1] > 20.6 µM | Potency [2] > 20.6 µM | Potency [3] | outcome [4]

CCCn1cnc2c1c(=O)n(CCCCC(C)=O)c(=O)n2C
inactive: Potency [1] > 46 µM | Potency [2] > 46 µM | Potency [3] | outcome [4] | outcome [5]

C[C@H](N)[C@H](O)c1cccc(O)c1
inactive: Potency [1] > 20.6 µM | Potency [2] > 20.6 µM | Potency [3] | outcome [4]

CCN(CC)CCOC(=O)C1(C2CCCCC2)CCCCC1
inactive: Potency [3] | outcome [4] | outcome [5]

Nc1cc(=O)[nH]c(N)n1
inactive: outcome [4] | outcome [5]

NCCNCCNCCNCCN
inactive: Potency [3] | activity change, negative = cytotoxicity [6] -2.82% | Potency [7] | Potency [8] | Potency [9] | Potency [10] | outcome [11] | Potency [12] | Potency [13] | outcome [14] | outcome [15] | outcome [16] | outcome [17] | outcome [18] | outcome [19] | outcome [20]

Cc1c(O)cccc1C(=O)N[C@@H](CSc1ccccc1)[C@H](O)CN1C[C@H]2CCCC[C@H]2C[C@H]1C(=O)NC(C)(C)C
active: activity change, negative = cytotoxicity [6] -108% | Potency [7] 31.6 µM | Potency [8] 31.6 µM | Potency [9] 1.26 µM | Potency [10] 31.6 µM | Potency [12] 63.1 µM | Potency [13] 31.6 µM
inactive: Potency [3] | outcome [14] | outcome [15] | outcome [19] | outcome [20]

NC(=O)c1ncn([C@@H]2O[C@H](CO)[C@@H](O)[C@H]2O)n1
active: Potency [9] 31.6 µM
inactive: Potency [3] | Potency [7] | Potency [10] | outcome [11] | Potency [12] | Potency [13] | outcome [14] | outcome [15] | outcome [16] | outcome [17] | outcome [18] | outcome [19] | outcome [20] | outcome [5]
